Screening data: PubChem, Buhrlage Lab, Dana-Farber Cancer Institute and Novartis Institutes for BioMedical Research (Cambridge, Mass)
Rows were chosen to be rich in hits. Some 5% of all compounds tested hit in one or more screens of this group.
UCHL1 block – blocks human UCHL1 ubiquitin-rhodamine cleavage; P09936; purified UCHL1, Ub-rhodamine cleavage fluorescence; inhibition, % at 20 µM; hit rate 0.2% among 47,000; AID 1645859
USP8 block – blocks human USP8 ubiquitin-rhodamine cleavage | purified USP8, Ub-rhodamine cleavage fluorescence, 30 min | inhibition, % at 20 µM | hit rate 4.2% among 47,000 | AID 1645853
OTUD3 block – inhibitors of human OTUD3 deubiquitinase; Q5T2D3; purified OTUD3, Ub-rhodamine fluorescence, 2 h; inhibition, % at 25 µM; hit rate 0.7% among 47,000; AID 1645858
USP10 inh – blocks human USP10 ubiquitin-rhodamine cleavage; purified USP10, Ub-rhodamine fluorescence, 60 min; inhibition, % at 20 µM; AID 1645856; hit rate 1.1% among 47,000; Q14694
Target sequence (Q14694 whole entry, looked up): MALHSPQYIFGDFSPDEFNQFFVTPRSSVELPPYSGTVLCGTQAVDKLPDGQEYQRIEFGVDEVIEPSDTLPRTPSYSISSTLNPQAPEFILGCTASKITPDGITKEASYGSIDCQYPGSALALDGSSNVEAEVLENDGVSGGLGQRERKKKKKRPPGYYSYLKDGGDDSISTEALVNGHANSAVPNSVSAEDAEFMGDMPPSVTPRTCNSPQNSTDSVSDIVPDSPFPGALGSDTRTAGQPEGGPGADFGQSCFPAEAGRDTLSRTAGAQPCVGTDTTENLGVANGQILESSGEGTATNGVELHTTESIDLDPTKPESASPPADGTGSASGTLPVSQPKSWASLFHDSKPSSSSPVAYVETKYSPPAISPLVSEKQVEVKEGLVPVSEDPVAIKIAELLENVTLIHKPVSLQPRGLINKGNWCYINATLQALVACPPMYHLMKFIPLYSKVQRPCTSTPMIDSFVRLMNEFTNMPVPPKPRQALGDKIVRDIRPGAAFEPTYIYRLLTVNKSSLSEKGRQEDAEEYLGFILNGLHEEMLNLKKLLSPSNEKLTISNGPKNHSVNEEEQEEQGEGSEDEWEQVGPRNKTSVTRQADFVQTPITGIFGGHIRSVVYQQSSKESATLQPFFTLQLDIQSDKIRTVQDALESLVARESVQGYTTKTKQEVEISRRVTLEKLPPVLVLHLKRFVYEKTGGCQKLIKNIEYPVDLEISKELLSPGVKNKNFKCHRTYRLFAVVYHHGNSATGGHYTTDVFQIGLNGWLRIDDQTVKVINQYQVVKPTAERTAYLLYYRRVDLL
USP7 block – human USP7 deubiquitinase inhibition; Q93009; purified USP7, Ub-rhodamine cleavage fluorescence; inhibition, % at 20 µM; hit rate 0.3% among 47,000; AID 1645854
* hit, by the source's call. Cut-off read from the data, not from the text of the source: active = inhibition above about 30%; inactive = the rest.

SMILES	UCHL1 block	USP8 block	OTUD3 block	USP10 inh	USP7 block
Cc1ccc2nc(-c3ccc(C(C)C)cc3)cc(C(=O)N3CCC(Cc4ccccc4)CC3)c2c1	2	-4	-1	-1	4
Cc1ccc2c(c1)C(=O)N1CCCC1C(=O)N2CC(=O)NC(C)c1ccccc1 (stereo not drawn)	-2	4	-2	-3	-1
Cc1cccc(N2C(=O)/C(=C\c3ccc(N4CCOCC4)s3)c3ccccc3C2=O)c1	1	41*	-11	-7	1
COc1ccc(CCNC(=O)Cn2c(=O)n(CCCCC(=O)NCc3ccc4c(c3)OCO4)c(=O)c3ccccc32)cc1OC	4	-3	0	19	9
Cc1ccc(-c2cc(=O)n(CC(=O)Nc3ccc(C(C)C)cc3)cn2)cc1	-5	34*	9	42*	18
O=C(CN1CCC2(CCC1=O)CC(=O)c1ccccc1O2)NCc1cccnc1 (stereo not drawn)	-2	-4	-1	-4	-1
COc1ccc(C2CCCCCN2C(=O)Cn2ccccc2=O)cc1 (stereo not drawn)	0	67*	-10	-2	-7
Cc1cc(C)c2c(-n3cccc3)c(C(=O)NCCc3ccc(S(N)(=O)=O)cc3)sc2n1	2	-33	-12	7	-2
Cc1c(C)n(-c2ccccc2)c2ncn(CC(=O)NC(C)c3ccccc3)c(=O)c12 (stereo not drawn)	6	20	45*	20	8
c1ccc(-c2cc(-c3csc(-c4ccc5c(c4)OCCO5)n3)on2)cc1	2	-23	40*	2	10
COc1ccc(N2CCN(c3ccc(Cl)cc3[N+](=O)[O-])CC2)cc1	3	33*	-2	5	2
Cc1ccccc1C(=O)Nc1ccc(NC(=O)CN2CCOCC2)cc1	-2	-1	-11	-2	0
Cc1cc(-c2cnc(N(C)C)nc2-c2ccc(CNC(=O)CC3CCCCC3)cc2)on1	9	-11	-12	0	-6
Cc1cccc(-c2noc(Cn3c(=O)[nH]c4cc5c(cc4c3=O)OCO5)n2)c1	-2	55*	15	20	2
COC(=O)c1cc(NC(=O)/C=C/c2ccc(C(C)C)cc2)ccc1N1CCOCC1	10	0	-11	4	13
O=C1NC2(CCN(C(=O)c3cccnc3)CC2)[C@@H]2CN(c3ncccn3)C[C@H]12	-3	10	11	0	6
N=C1/C(=C/c2cn(Cc3ccc(F)cc3)c3ccccc23)C(=O)N=C2SC(Cc3ccccc3)=NN12	-5	74*	-14	34*	11
O=C(CC1Oc2ccccc2NC1=O)Nc1ccccc1Br (stereo not drawn)	-1	0	-19	2	3
COc1ccccc1CNC(=O)Nc1cccc2ccccc12	0	71*	10	5	1
COc1ccccc1OC(C)C(=O)Nc1ccc2nsnc2c1 (stereo not drawn)	6	73*	17	4	-4
CCn1cc(-c2cc(C(=O)N3CCC[C@]4(C)NC(=O)CCC[C@H]34)on2)cn1	3	13	9	-3	10
Cc1ccnc(Sc2ncccc2O)c1	0	-116	1	1	0
COc1ccc(C(C)=O)cc1CC(=O)Nc1nc2ccccc2[nH]1	2	28	5	8	1
CCOC(=O)c1cc2c(ccn2C)n1CC(=O)N1CCCCC1	-2	15	-47	-4	-4
FC(F)(F)c1ccccc1CCN1CCc2nc3ncc(Cl)cc3cc2C1	-89	-177	-211	-5	-105
SMILES	UCHL1 block	USP8 block	OTUD3 block	USP10 inh	USP7 block
Cc1cc(-c2cnc(NCc3cccc(F)c3)nc2[C@@H]2CCCO2)on1	4	22	10	1	0
COc1ccc(CNC(=O)CCc2c(C)c3c(C)nn(-c4ccccc4)c3n(C)c2=O)cc1	0	-46	4	0	0
CC(OC(=O)c1cc(S(=O)(=O)Nc2ccc(S(C)(=O)=O)cc2)ccc1Cl)C(=O)Nc1ccc([N+](=O)[O-])cc1C(F)(F)F (stereo not drawn)	3	-85	1	18	1
Cc1ccccc1NC(=O)CNc1nc(Nc2ccccc2)nc(Nc2ccccc2)n1	1	34*	-2	0	3
COc1ccccc1-c1nn(Cc2ccccc2)cc1C(=O)N1CCCc2ccccc21	5	10	-5	3	-10
O=C(Cn1c(=O)[nH]c2c(-c3ccccc3F)c[nH]c2c1=O)NC1CCCCC1	-2	34*	0	17	13
CCn1cnc2cc(NCc3cccc(OC)c3O)ccc21	-1	40*	-1	0	-1
O=C1c2c(O)cc(O)cc2OC(c2ccc(O)c(O)c2)C1O (stereo not drawn)	0	6	62*	2	-72
CC(C)n1cc2cc(C(=O)NC3CCN(Cc4ccccc4)CC3)sc2c1	-1	51*	-31	-8	-26
Cc1ncsc1CN1CCC(c2nccnc2-c2ncc[nH]2)CC1	1	-1	8	-6	1
O=C(CSc1nc2ccccc2[nH]1)c1ccccc1F	0	-1	-6	1	-2
O=C(Cn1cc(S(=O)(=O)Cc2ccccc2)c2ccccc21)Nc1ccccc1	-8	34*	-5	-5	0
CCOC(=O)N1CCN(C(=O)c2cn(-c3ccccc3Cl)nn2)CC1	-1	-5	-3	0	-1
COc1cccc(C(=O)Nc2cnn(-c3ncncc3N(C)C)c2)c1	-1	-1	7	0	2
Nc1nc(SCc2ccc([N+](=O)[O-])cc2)[nH]c(=O)c1NC(=O)c1ccco1	2	39*	-7	24	13
CCn1nnc2c(N3CCOCC3)ncnc21	1	12	13	1	4
Cc1csc(NC(=O)c2c[nH]c3ccc(F)cc3c2=O)n1	25	85*	-70	46*	15
O=C(Cn1c(=O)c2sccc2n(CC(=O)NCCC2=CCCCC2)c1=O)NCc1ccccc1Cl	2	17	2	37*	18
COc1ccc(OCC(=O)Nc2ccc3c(c2)NC(=O)C(C)O3)cc1 (stereo not drawn)	1	-12	-7	0	2
